Screening data from PubChem.
Compounds with a hit are over-represented: about 5.5% of the library has one in this group of screens.
RORg inh = ROR gamma (mouse) transcription inhibition; P51450; Drosophila S2 Gal4-RORgamma UAS-luciferase reporter, 20 h; Potency, µM (series often up to 53.6 µM), actives largely listed as inhibitors; 310,000 tested, 5.4% active; further: nearly all actives have a fitted effect of over 60% in size
Target sequence (P51450 whole entry, looked up, the tested form may be a part): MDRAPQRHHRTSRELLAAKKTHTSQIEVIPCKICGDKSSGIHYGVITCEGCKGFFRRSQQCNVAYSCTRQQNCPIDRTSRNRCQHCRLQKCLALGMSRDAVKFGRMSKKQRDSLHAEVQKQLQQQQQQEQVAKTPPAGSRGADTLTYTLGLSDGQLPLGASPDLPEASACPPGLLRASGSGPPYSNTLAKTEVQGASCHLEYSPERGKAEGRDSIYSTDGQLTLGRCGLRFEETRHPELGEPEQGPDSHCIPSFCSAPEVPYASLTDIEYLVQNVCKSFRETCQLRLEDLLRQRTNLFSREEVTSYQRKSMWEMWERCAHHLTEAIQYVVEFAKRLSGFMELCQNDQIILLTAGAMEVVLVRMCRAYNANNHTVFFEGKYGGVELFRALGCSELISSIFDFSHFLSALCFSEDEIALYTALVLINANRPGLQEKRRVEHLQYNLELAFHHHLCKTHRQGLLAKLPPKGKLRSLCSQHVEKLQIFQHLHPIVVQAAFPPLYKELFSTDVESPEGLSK
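Drosophila S2 cells stably expressing Gal4-DBD/mouse RORγ fusion under metallothionein promoter plus UAS-luciferase; compound 1 h, then 700 uM CuSO4 induction for 20 h at ambient temperature; inhibition read as reduced luminescence.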
Chronic BCR inh = chronic active BCR signaling inhibition | AID 493014 | 340,000 tested, 0.05% active | ABC-DLBCL IkBa-CBG/CBR reporter, luminescence ratio, 4 h | Potency, µM (top dose mostly 46.1 µM), hits mostly inhibitors; active means well fitted inhibition curve with a large enough effect in the signal ratio, with a control signal flat, not every such curve was filed as active; inconclusive means small, poorly fitted or top-dose-only effect, or effect the other way, or a change in a side signal; the % refers to the signal ratio
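TMD8 human ABC-DLBCL cells with doxycycline-inducible IκBα–green luciferase fusion and unfused red luciferase, in 0.5% FBS medium; compounds up to 46 uM, 4 h at 37C. Green/red luminescence ratio, filter-overlap corrected, fitted to concentration-response curves.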
Mito fusion yeast = blocks mitochondrial division or promotes mitochondrial fusion; S. cerevisiae fusion-defective mutant growth rescue, CellTiterGlo 48 h; Potency, µM (series often up to 46.1 µM), usual class: activators; 320,000 tested, 0.23% active; AID 485298; further: nearly all actives have a fitted effect of over 45% in size
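Compounds are tested for their ability to restore growth of mitochondrial fusion-defective yeast strains at non-permissive 37C in YPEG medium over 48 hours. Viability is quantified by luciferase luminescence.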
uPA generation = blocks generation of uPA at the cell surface | Potency, µM (top dose mostly 38.3 µM), most hits filed as inhibitors | cell surface uPA generation assay, qHTS | AID 540303 | 330,000 tested, 0.31% active; active means well fitted inhibition curve with a large enough effect; inconclusive means small, poorly fitted or top-dose-only effect; inactive means no such curve, though single readings can be large or run the other way; tested in mouse RAW 264.7 cells; further: nearly all actives have a fitted effect of over 55% in size
a7 integrin act = activators of alpha7 integrin expression for muscular dystrophy. Potency, µM (titrated, usually from 38.3 µM), actives largely listed as activators. AID 624291. alpha7betagal myoblasts, beta-gal FDG fluorescence, 48 h. 350,000 tested, 0.064% active; further: nearly all actives have a fitted effect of over 60% in size
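Alpha7betagal+/- myoblasts (passage 13) were plated 16-24 hr, then exposed to compounds (1:260 dilution of DMSO stock) for 48 hours at 37C. After MPER lysis, β-galactosidase reporter activity was read as FDG fluorescence (ex 480/em 540) after 30 minutes.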
Gal4-VP16 FLuc = counter-screen for ROR gamma inhibitors: Gal4-VP16 reporter | Drosophila S2 Gal4-VP16 UAS-luciferase, luminescence, 20 h | Potency, µM (highest dose often 53.6 µM), usual class: inhibitors | 310,000 tested, 3.5% active;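 further: Gal4-VP16 expression switched on by copper sulfate through the metallothionein promoter; nearly all actives have a fitted effect of over 50% in size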
Large screens that a line does not name were inactive; ! = repeats disagree. Unless noted, the call rests on the fitted dose curve; in most records, active means well fitted curve in the direction sought with a large enough effect; inconclusive means small, poorly fitted or top-dose-only effect, or another doubt; inactive means no such curve, though single readings can be large; an effect the other way counts as inactive or inconclusive.

OCC1OC(O)C(O)C(O)C1O (stereo not given)	none (no result: Chronic BCR inh, Mito fusion yeast, uPA generation, a7 integrin act)
COc1ccc(NS(=O)(=O)c2ccc(NC(=S)NC(=O)C(C)C)cc2)cc1	none
CN(CCOc1ccc(Cl)cc1)C(=O)c1cccc(S(=O)(=O)N2CCN(c3ccc(F)cc3)CC2)c1	none (no result: RORg inh, Chronic BCR inh, Mito fusion yeast, Gal4-VP16 FLuc)
O=C(Nc1ccc(Cl)cc1)Nc1ccccc1C(=O)O	RORg inh 7.08µM, Chronic BCR inh inconclusive, Gal4-VP16 FLuc 11.2µM
CC(C)C[C@@H](CC(=O)N[C@H](CC(=O)N[C@@H]1CCCC[C@H]1C(=O)N[C@H](CC(=O)N[C@@H](CCC(=O)O)CC(=O)O)Cc1ccccc1)C(C)C)NC(=O)[C@@H]1CCCC[C@H]1N	none (no result: Chronic BCR inh, Mito fusion yeast, uPA generation, a7 integrin act)
COc1cccc(Cn2c(=O)c(CCc3ccccc3)nc3cnc(N4CCNCC4)nc32)c1	none (no result: Chronic BCR inh, Mito fusion yeast, uPA generation, a7 integrin act)
Cc1cc(C)n(C(=O)Cn2nc(C(F)F)cc2C)n1	none
O=C1CS/C(=N\NC(=O)c2ccccc2)N1	RORg inh 2.8µM, Gal4-VP16 FLuc 16µM
CCCC(Oc1ccc(Br)cc1)c1nc2c3cc(OC)c(OC)cc3nc(=S)n2[nH]1 (stereo not given)	RORg inh 1.3µM, Chronic BCR inh inconclusive, Gal4-VP16 FLuc 3.5µM
CCn1cc([N+](=O)[O-])c(C(=O)N2N=C(c3ccc4ccccc4c3)CC2c2ccccc2O)n1 (stereo not given)	Chronic BCR inh inconclusive
Cn1cc(Cl)c(C(=O)NNC(=S)NCc2ccco2)n1	a7 integrin act inconclusive
Cc1cccc(-n2nnnc2SCC(=O)NCC2CCCO2)c1 (stereo not given)	Mito fusion yeast 18µM
CC(C)NC(=S)N1CCN(Cc2ccc3c(c2)OCO3)CC1	none
COc1ccc(C2=Nc3ccccc3C2(O)CCN2C(=O)c3ccccc3C2=O)cc1 (stereo not given)	none (no result: RORg inh, Chronic BCR inh, Mito fusion yeast, Gal4-VP16 FLuc)
O=C(O)C(Oc1ccc2ccc(=O)oc2c1)c1ccccc1 (stereo not given)	none (no result: Chronic BCR inh, Mito fusion yeast, uPA generation, a7 integrin act)
CCC1Nc2ncnc(N3CCN(c4ccccn4)CC3)c2N(Cc2ccc(Cl)cc2)C1=O (stereo not given)	none (no result: RORg inh, Gal4-VP16 FLuc)
COc1ccc(OC)c(NC(=O)CC2Oc3ccccc3NC2=O)c1 (stereo not given)	none
CC(=O)c1cccc(NC(=O)c2ccc3c(c2)CCCC3)c1	RORg inh 1.4µM, Chronic BCR inh inconclusive, Mito fusion yeast inconclusive, uPA generation inconclusive, Gal4-VP16 FLuc 2.8µM
COc1ccccc1CNC(=O)CS(=O)(=O)c1ccc(C)cc1	none
Cc1nc2c(C(=O)NCc3ccccc3Cl)cnn2c(C)c1Cc1c(F)cccc1Cl	Chronic BCR inh inconclusive (no result: RORg inh, uPA generation, a7 integrin act, Gal4-VP16 FLuc)
CCc1ccc(OCC2c3cc(OC)c(OC)cc3CCN2C(=S)NC)cc1 (stereo not given)	RORg inh 11.2µM, Chronic BCR inh inconclusive
O=C(Nc1ccc(CN2CCOCC2)cc1)c1cc2ccccc2o1	RORg inh 11µM, Chronic BCR inh inconclusive, Gal4-VP16 FLuc inconclusive
O/C(=C\c1ccc2ccccc2n1)c1ccc(O)cc1O	RORg inh 2.8µM, Chronic BCR inh inconclusive, Gal4-VP16 FLuc 8.9µM
COc1ccc(/C=N/NC(=O)c2cccc(Br)c2)cc1COc1ccccn1	Chronic BCR inh inconclusive
CCCCCCCCCCCCCCCC[n+]1ccc(C(N)=O)cc1	RORg inh inconclusive
C/C(CCc1ccc2c(c1)OCO2)=N\N=C(/N)SC1CC(=O)N(c2ccc(Cl)cc2)C1=O (stereo not given)	RORg inh 8.91µM, Chronic BCR inh inconclusive, Gal4-VP16 FLuc inconclusive
COc1ccc(C(=O)CC(=O)C(=O)Nc2cccc([N+](=O)[O-])c2C)cc1	RORg inh 10µM, Gal4-VP16 FLuc inconclusive
CCCOc1ccc(C(=O)CCN2CCCCC2)cc1	RORg inh inconclusive, Gal4-VP16 FLuc 14µM
CC(=O)C(=O)O	none (no result: Chronic BCR inh, Mito fusion yeast, uPA generation, a7 integrin act)
COc1cc2c3c(c1)c(N=NC(N)=S)c(O)n3C(C)(C)C=C2C	RORg inh 2µM, Chronic BCR inh inconclusive, Gal4-VP16 FLuc 4.47µM
O=[N+]([O-])c1ccc(NC(=S)NCCc2ccccc2)cc1	Chronic BCR inh inconclusive
CCCCNC(=S)NNC(=O)c1csc(C)c1C	RORg inh inconclusive, Chronic BCR inh inconclusive, Gal4-VP16 FLuc 14µM
O=c1c2cc(F)ccc2[nH]c(=S)n1CCCN1CCOCC1	RORg inh 11.2µM, Gal4-VP16 FLuc inconclusive (no result: uPA generation)
O=C(COc1ccc(Cl)cc1Cl)NNC(=S)NCc1ccco1	RORg inh 3.2µM, Gal4-VP16 FLuc inconclusive
COc1cc(/C=N/NC(=O)c2ccc3c(c2)OCCO3)cc(Br)c1O	RORg inh 15.8µM, Chronic BCR inh inconclusive, uPA generation inconclusive, Gal4-VP16 FLuc inconclusive
COc1cccc(Nc2ncc3nc(-c4cccs4)c(=O)n(-c4ccccc4)c3n2)c1	Gal4-VP16 FLuc inconclusive (no result: Chronic BCR inh, Mito fusion yeast, uPA generation, a7 integrin act)
COc1ccc(N2CCN(C(=O)C3CCN(S(=O)(=O)c4cccc5nonc45)CC3)CC2)cc1	none (no result: RORg inh, Mito fusion yeast, uPA generation, a7 integrin act, Gal4-VP16 FLuc)
COc1ccc(NC(=S)NC(=O)Cc2ccccc2)cc1	RORg inh 8.9µM, Gal4-VP16 FLuc 7.1µM
CCCn1c(SCC(=O)N2CCN(CC)CC2)nc2c1c(=O)n(C)c(=O)n2C	none
Cc1ccc(NC(=S)NC2CCCCC2)cc1S(=O)(=O)N(C)C	RORg inh 13µM, Gal4-VP16 FLuc inconclusive
OC1(c2ccc(Cl)c(Cl)c2)C[n+]2ccccc2N1Cc1ccccc1 (stereo not given)	Chronic BCR inh inconclusive
c1ccc(CNc2ncnc3ccccc23)cc1	Chronic BCR inh inconclusive, Gal4-VP16 FLuc 11µM
O=C(O)CCCC(=O)Nc1ccc2c(c1)oc1ccccc12	RORg inh 11µM, Chronic BCR inh inconclusive, Gal4-VP16 FLuc inconclusive
COc1ccc(C(=O)Nc2nnc(C3=COCCO3)o2)cc1OC	RORg inh 1.6µM, Gal4-VP16 FLuc 1.8µM
COCCn1c(C)cc(C(=O)COC(=O)c2cccc(O)c2)c1C	RORg inh 0.35µM, uPA generation inconclusive, a7 integrin act inconclusive, Gal4-VP16 FLuc 0.63µM
Cc1cc(C)c(NC(=O)c2nc3ccccc3nc2N2CCCCC2)c(C)c1	none (no result: RORg inh, Mito fusion yeast, uPA generation, a7 integrin act, Gal4-VP16 FLuc)
CN(Cc1ccccc1)S(=O)(=O)c1nnc(NC(=O)c2ccccc2)s1	none
Cn1c(=O)[nH]c(=O)c2c1nc(Br)n2C/C=N/NC(N)=S	RORg inh inconclusive, Chronic BCR inh inconclusive (no result: uPA generation, a7 integrin act)
